{
  "source": "PubChem BioAssay",
  "note": "Values without a mark were called inactive. No rule for the calls is given here.",
  "data": [
    {"target": "Pantothenate synthetase (Mycobacterium tuberculosis (strain ATCC 25618 / H37Rv)) (UniProt P9WIL5)", "sequence (P9WIL5 whole entry, looked up)": "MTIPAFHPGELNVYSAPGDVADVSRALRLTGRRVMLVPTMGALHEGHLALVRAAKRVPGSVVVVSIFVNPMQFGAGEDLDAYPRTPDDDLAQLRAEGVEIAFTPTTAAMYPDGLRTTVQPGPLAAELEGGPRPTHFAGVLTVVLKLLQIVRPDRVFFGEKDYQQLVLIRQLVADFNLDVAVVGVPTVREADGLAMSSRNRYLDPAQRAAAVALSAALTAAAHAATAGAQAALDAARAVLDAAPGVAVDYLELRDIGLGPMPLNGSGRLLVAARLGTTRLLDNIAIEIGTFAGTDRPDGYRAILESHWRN", "test": "Coupled enzyme confirmation of inhibitors against recombinant Mtb PanC (AID 375);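 also: 0% = full reaction with vehicle and 100% = no enzyme background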", "settings": "coupled enzyme assay; at 10 µM, active compounds read high", "units": {"inhibition": "%"}, "values": [
      {"smiles": "COc1cccc(-c2nnc(NC(=O)c3ccccc3Br)o2)c1", "inhibition": 0},
      {"smiles": "COc1ccc(CN(C(=O)CN2C(=O)COc3ccccc32)C2CCCC2)c(OC)c1", "inhibition": 0},
      {"smiles": "Nc1nc2n(n1)C(c1cccc(Br)c1)CC(c1ccc(F)cc1)N2", "note": "(configuration not stated)", "inhibition": 0},
      {"smiles": "Cn1c(=O)cc(NCCc2ccccc2)[nH]c1=O", "inhibition": 0},
      {"smiles": "CCOC(=O)Cc1csc(NC(=O)CSc2nnc(C(C)C)n2CC)n1", "inhibition": 0},
      {"smiles": "CCC(CC)C1C(C#N)=C(N)Oc2n[nH]c(C)c21", "note": "(configuration not stated)", "inhibition": 0},
      {"smiles": "COC(=O)C1=C(C)Nc2nnnn2C1c1cccs1", "note": "(configuration not stated)", "inhibition": 8},
      {"smiles": "COc1cccc(-n2ccnc2SCC(=O)N2CCc3ccccc32)c1", "inhibition": 0},
      {"smiles": "COc1ccccc1N(CC(=O)NC1CCCC1)C(=O)c1csnn1", "inhibition": 1},
      {"smiles": "CCOC(=O)c1ccc(NC(=O)Cn2cc3c(n2)CCC(C)C3)cc1", "note": "(configuration not stated)", "inhibition": 8},
      {"smiles": "COC(=O)[C@@H](N)Cc1ccc(O)cc1", "inhibition": 0},
      {"smiles": "O=C(NCCc1c[nH]c2ccccc12)c1cnc2n(c1=O)CCS2", "inhibition": 1},
      {"smiles": "CCOc1ccc(C2/C(=C(/O)c3ccccc3)C(=O)C(=O)N2CCCN(C)C)cc1OC", "note": "(configuration not stated)", "inhibition": 0},
      {"smiles": "O=c1[nH]c(Nc2ccccc2)cc2ccccc12", "inhibition": 0},
      {"smiles": "CCn1cnc2sc(C(=O)Nc3ccc4c(c3)OCO4)c(C)c2c1=O", "inhibition": 4},
      {"smiles": "CCOc1ccc2c(c1)sc1nc(C(=O)OC)cc(=O)n12", "inhibition": 0},
      {"smiles": "CCC(=O)Nc1ccc(Cl)c(NC(=O)C(C)C)c1", "inhibition": 3},
      {"smiles": "CCOc1ccc2[nH]c(O)c(NC(C)=O)c2c1", "inhibition": 0},
      {"smiles": "CC(=O)Oc1ccc(C(c2ccc(OC(C)=O)cc2)c2ccccn2)cc1", "inhibition": 0},
      {"smiles": "COc1ccccc1CNC(=O)C1CCN(S(=O)(=O)N2CCCCC2)CC1", "inhibition": 0},
      {"smiles": "O=C(C1CCCN(S(=O)(=O)c2cccnc2)C1)N1CCN(c2ccccn2)CC1", "note": "(configuration not stated)", "inhibition": 0},
      {"smiles": "CC1CCN(C(=O)CSc2nc3c(cnn3-c3ccccc3)c(=O)[nH]2)CC1", "inhibition": 0}
    ]}
  ]
}
